In the library only some 8% were active in any assay of this set; here they are far more common.
HCMV inh: qHTS Assay for inhibitors of the human cytomegalovirus (HCMV); HFF cells, HCMV-luciferase reporter, 72 h; hits give low values; activity change, negative = inhibition, % at 57.5 µM; 410,000 compounds, 4.5% hits; AID 1259415, 2018; in the data active = activity change below about -60%; inconclusive = no clear call, values can overlap the other calls; inactive = above about -39%
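Inhibition of viral replication was scored as loss of reporter luminescence in HFFs infected with HCMV-luciferase (MOI 1 PFU/cell) for 72 h; compounds tested at 2 doses, normalized to buffer and Salinomycin controls.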
SARS PLpro yeast: qHTS of Yeast-based Assay for SARS-CoV PLP; S. cerevisiae expressing SARS-CoV PLpro, growth rescue; Potency, µM (doses to about 32.9 µM), most hits filed as activators; 330,000 compounds, 0.19% hits; calls by dose curve; also: nearly all actives have a fitted effect of over 55% in size
MARV entry inh: qHTS for inhibitors of binding or entry into cells for Marburg Virus | Marburg virus pseudotyped entry inhibition, cell reporter | Potency, µM (titrated, usually from 37.8 µM), most hits filed as inhibitors | 300,000 compounds, 1.8% hits; calls by dose curve; tested in HEK293 cells
FMDV inh: High Throughput Screening for Foot and Mouth Disease Virus Antivirals | FMDV antiviral cell-based qHTS | Potency, µM (series often up to 57.9 µM), most hits filed as inhibitors | 410,000 compounds, 1.2% hits | AID 1159524, 2015; calls by dose curve; tested in HEK293T cells; also: read-out not given here; nearly all actives have a fitted effect of over 45% in size
LASV entry inh: qHTS for Inhibitors of binding or entry into cells for Lassa Virus; 300,000 compounds, 1.2% hits; Lassa virus pseudotype entry inhibition, cell reporter; Potency, µM (titrated, usually from 37.9 µM), actives largely listed as inhibitors; calls by dose curve; tested in HEK293 cells; also: nearly all actives have a fitted effect of over 50% in size
HCV inhibitor: qHTS Assay for Inhibitors of Hepatitis C Virus (HCV); Huh7.5.1 HCVcc-Cre infection, luciferase reporter, 44 h; Potency, µM (titrated, usually from 41.8 µM), hits mostly inhibitors; 340,000 compounds, 3.4% hits; AID 651820, 2012; active = well fitted inhibition curve with a large enough effect; inconclusive = small, poorly fitted or top-dose-only effect, or another doubt; inactive = no such curve, though single readings can be large or run the other way
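Seed cells (1,000/well) for 4 h; treat with compound and infect with HCVcc-Cre, moi about 0.5. Incubate 44 h, then detect luciferase activity.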
Large screens that a line does not name were inactive; ! = a repeat was not active.

Cc1ccc(C(=O)NNC(=O)c2ccccc2O)cc1S(=O)(=O)N1CCCCC1	HCV inhibitor 13µM
Cc1ccc(Cl)cc1NCc1nnc2n1CCCCC2	none (no result: SARS PLpro yeast, MARV entry inh, HCV inhibitor)
CSc1ccc(S(=O)(=O)Nc2ccc3c4c(cccc24)CC3)cc1	HCMV inh -81.6, MARV entry inh inconclusive, HCV inhibitor inconclusive
CCc1ccc(N2CC(C)Cn3c2nc2c3c(=O)n(CC(=O)O)c(=O)n2C)cc1 (stereo not drawn)	none (no result: SARS PLpro yeast, HCV inhibitor)
C/C(=N\NC(=O)c1ccccn1)c1ccc(Cl)cc1	MARV entry inh inconclusive, LASV entry inh inconclusive
Cc1ccccc1-c1cc2nc(-c3ccc([N+](=O)[O-])cc3)cc(=O)n2[nH]1	none
CC(=O)NC(c1cc(F)c2cccnc2c1O)C1CC1 (stereo not drawn)	FMDV inh inconclusive (no result: MARV entry inh, LASV entry inh, HCV inhibitor)
CCSc1nc(N2CCOCC2)c2c(c1C#N)CCCC2	FMDV inh inconclusive
COc1ccc(-c2cc(C(F)(F)F)n3nc(C(=O)N4CCCCC4)cc3n2)cc1OC	MARV entry inh inconclusive, LASV entry inh inconclusive, HCV inhibitor inconclusive
O=c1cc(-c2ccccc2)n2c(SCc3c(F)cccc3Cl)nnc2[nH]1	none (no result: SARS PLpro yeast, MARV entry inh, HCV inhibitor)
COc1cc(-c2noc(-c3ccc(N4CCN(C)CC4)c([N+](=O)[O-])c3)n2)cc(OC)c1OC	none (no result: SARS PLpro yeast, HCV inhibitor)
CCCn1c(=O)c(C(=O)NCc2ccc(OC)c(OC)c2)c(O)c2ccccc21	FMDV inh inconclusive, HCV inhibitor 14.1µM
Cc1ccccc1OCC(=O)Nc1ccc(NC(=O)c2ccco2)cc1	HCMV inh -80, LASV entry inh inconclusive, HCV inhibitor inconclusive
CCC(c1nnnn1Cc1ccc(F)cc1)N1CCN(C2CCCCC2)CC1 (stereo not drawn)	MARV entry inh 13µM, FMDV inh inconclusive, LASV entry inh inconclusive
Cc1ccnc(NC(c2ccccc2F)c2ccc3cccnc3c2O)c1 (stereo not drawn)	HCMV inh -77, MARV entry inh inconclusive, LASV entry inh inconclusive (no result: SARS PLpro yeast, HCV inhibitor)
CCOc1ccccc1N(C)C(=O)Cn1nc(Cc2cccnc2)c2ccccc2c1=O	HCMV inh -72.0 (no result: SARS PLpro yeast, HCV inhibitor)
COc1ccc(/C=N/NC2=NS(=O)(=O)c3ccccc32)cc1	none (no result: MARV entry inh, LASV entry inh)
COc1cccc(-c2ccnc(-n3ncc(C(=O)NCC(C)(C)CN(C)C)c3C)n2)c1	none (no result: HCMV inh, SARS PLpro yeast, MARV entry inh, LASV entry inh, HCV inhibitor)
CCN(CC)S(=O)(=O)c1cccc(-c2nnc(SC(C)C(=O)NCCC3=CCCCC3)o2)c1 (stereo not drawn)	HCMV inh inconclusive, FMDV inh inconclusive, LASV entry inh inconclusive, HCV inhibitor 11µM!
O=C(/C=C/c1ccc(OC(F)F)cc1)Nc1cccc(S(=O)(=O)NC2=NCCCCC2)c1	HCMV inh -69.1, MARV entry inh inconclusive, FMDV inh inconclusive, LASV entry inh 10µM, HCV inhibitor inconclusive
CC1(C)CC(NC(=O)c2ccccc2C(=O)NC2CC(C)(C)NC(C)(C)C2)CC(C)(C)N1	none
O=S(=O)(c1ccccc1)c1cnn(-c2ccccc2)c1-c1ccc(F)cc1	HCMV inh -61, MARV entry inh inconclusive, FMDV inh inconclusive, HCV inhibitor inconclusive
Cc1cc(C(=O)CCl)c(C)n1-c1cccc(S(=O)(=O)N2CCOCC2)c1	SARS PLpro yeast inconclusive, MARV entry inh inconclusive, FMDV inh 25µM, HCV inhibitor inconclusive
CC(C)c1nc(NCCO)c(C#N)c2c1CCCC2	HCMV inh -66, FMDV inh inconclusive, HCV inhibitor inconclusive
CCc1ccccc1NC(=O)Cn1c(=O)n(Cc2ccco2)c(=O)c2ccccc21	none (no result: SARS PLpro yeast, HCV inhibitor)
COc1ccc(C)cc1NC(=O)c1sc2nc(-c3ccc(F)cc3)cn2c1C	LASV entry inh inconclusive (no result: SARS PLpro yeast, MARV entry inh, HCV inhibitor)
Cc1ccc(C(=O)NC(C)c2ccc(-n3ccnc3)cc2)cc1S(=O)(=O)N1CCOCC1 (stereo not drawn)	HCMV inh -97, HCV inhibitor inconclusive
COc1ccc(S(=O)(=O)N2CCOCC2)cc1NC(=O)c1ccccc1-c1ccc(C(F)(F)F)cc1	HCMV inh inconclusive, MARV entry inh inconclusive, LASV entry inh 6.3µM
Cc1ccc(Sc2c(C=O)c3ccccc3n2C)cc1	HCMV inh -91, MARV entry inh inconclusive, FMDV inh inconclusive, LASV entry inh inconclusive, HCV inhibitor 11µM
CCC(=O)NC(c1ccc(C)cc1)c1cc([N+](=O)[O-])c2cccnc2c1O (stereo not drawn)	HCMV inh -97.5, SARS PLpro yeast 3.16µM, MARV entry inh inconclusive, FMDV inh inconclusive, LASV entry inh inconclusive, HCV inhibitor inconclusive
CC(=O)Oc1cc2c(cc1Cl)C1(CC(c3ccccc3Cl)O2)CC(C)(C)NC(=S)N1 (stereo not drawn)	MARV entry inh inconclusive, FMDV inh inconclusive, LASV entry inh inconclusive, HCV inhibitor 10µM
Oc1c(C(Nc2ccccn2)c2ccccc2F)ccc2cccnc12 (stereo not drawn)	HCMV inh -95, LASV entry inh inconclusive (no result: SARS PLpro yeast, MARV entry inh, HCV inhibitor)
CCn1c(SCc2ccc(C#N)cc2)nnc1-c1ccc(S(=O)(=O)N2CCCCC2)cc1	HCMV inh -69.9, FMDV inh inconclusive, LASV entry inh inconclusive, HCV inhibitor 7.94µM
CN1CCc2c(C#N)c(N3CCCCC3)nc(NCc3ccccc3)c2C1	MARV entry inh inconclusive, LASV entry inh inconclusive, HCV inhibitor inconclusive
N#Cc1c(NCCCO)nc(NCc2ccccc2)c2c1CCN(Cc1ccccc1)C2	MARV entry inh inconclusive, LASV entry inh inconclusive, HCV inhibitor 11µM
O=C(Nc1ccc(C(=O)OCc2cc(=O)n3ccsc3n2)cc1)c1cccc(F)c1	LASV entry inh inconclusive (no result: SARS PLpro yeast, MARV entry inh, HCV inhibitor)
Cc1ccc(Nc2cc(C)nn2-c2nc(C)cc(=O)[nH]2)cc1	MARV entry inh 2.8µM, FMDV inh 3.5µM, LASV entry inh 1.6µM, HCV inhibitor inconclusive (no result: HCMV inh)

Screens: PubChem BioAssay, National Center for Advancing Translational Sciences (NCATS)
